This passage reports Potency results from ChEMBL document CHEMBL1201862, “PubChem BioAssay data set” (2004).

Hit rate of the full screen: of about 400,000 compounds, about 2,100 (0.53%) were called active. Roughly 14% stayed inconclusive and do not appear here. How the calls were made is not given here. For the sample, actives were picked, then their nearest neighbours and some compounds at random.

The target in the assay is Ataxin-2 (Homo sapiens) (UniProt Q99700). Nature of the assay: qHTS for Inhibitors of ATXN expression. Type of assay: functional. A general note: qHTS replaces the single test concentration by a dilution series.
Chain of Ataxin-2 (Homo sapiens) (Q99700 whole entry): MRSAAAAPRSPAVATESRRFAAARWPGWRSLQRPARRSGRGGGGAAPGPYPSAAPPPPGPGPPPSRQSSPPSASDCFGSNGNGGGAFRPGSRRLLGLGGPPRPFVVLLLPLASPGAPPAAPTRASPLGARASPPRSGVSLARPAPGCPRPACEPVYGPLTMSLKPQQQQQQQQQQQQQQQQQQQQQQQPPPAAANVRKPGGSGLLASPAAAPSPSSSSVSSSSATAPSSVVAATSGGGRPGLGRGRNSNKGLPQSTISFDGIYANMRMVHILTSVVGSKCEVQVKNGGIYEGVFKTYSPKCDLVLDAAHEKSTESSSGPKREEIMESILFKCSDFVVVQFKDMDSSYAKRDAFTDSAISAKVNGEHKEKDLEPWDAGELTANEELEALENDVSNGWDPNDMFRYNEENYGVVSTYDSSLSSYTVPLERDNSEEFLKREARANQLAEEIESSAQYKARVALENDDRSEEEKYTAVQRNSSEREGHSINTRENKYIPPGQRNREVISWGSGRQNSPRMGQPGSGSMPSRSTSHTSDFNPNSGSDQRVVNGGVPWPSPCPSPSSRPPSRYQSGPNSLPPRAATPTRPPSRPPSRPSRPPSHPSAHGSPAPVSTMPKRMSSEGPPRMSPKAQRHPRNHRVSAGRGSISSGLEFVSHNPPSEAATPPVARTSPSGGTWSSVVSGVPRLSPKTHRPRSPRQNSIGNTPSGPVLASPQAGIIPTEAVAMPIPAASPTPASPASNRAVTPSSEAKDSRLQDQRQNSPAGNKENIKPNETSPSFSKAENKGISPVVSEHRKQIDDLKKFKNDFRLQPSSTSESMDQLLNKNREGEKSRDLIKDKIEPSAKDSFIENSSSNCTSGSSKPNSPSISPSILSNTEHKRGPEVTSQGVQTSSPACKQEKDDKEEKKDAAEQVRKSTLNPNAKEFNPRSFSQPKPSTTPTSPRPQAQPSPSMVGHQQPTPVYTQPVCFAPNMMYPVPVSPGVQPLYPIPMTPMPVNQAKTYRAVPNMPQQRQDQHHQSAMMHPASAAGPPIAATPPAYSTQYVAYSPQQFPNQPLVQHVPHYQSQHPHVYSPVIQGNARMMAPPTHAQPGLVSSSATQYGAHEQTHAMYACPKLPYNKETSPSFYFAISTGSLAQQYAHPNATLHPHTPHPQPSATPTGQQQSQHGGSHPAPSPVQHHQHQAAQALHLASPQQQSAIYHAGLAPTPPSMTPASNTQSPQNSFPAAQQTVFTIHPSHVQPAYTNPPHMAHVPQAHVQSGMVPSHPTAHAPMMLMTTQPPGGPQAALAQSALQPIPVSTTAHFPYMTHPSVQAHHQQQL
Regarding `Nc1c(C(=O)Nc2ccc(Cl)cc2F)sc2nc(-c3cccs3)ccc12`, the Potency result was “inactive”.

For `O=C(Nc1ccccc1)N1CCN(C2c3ccccc3-c3ccccc32)CC1`, the Potency entry is “inactive”. Then `CO/C(O)=C1\C(C)=NC2=C(C(=O)CC(C)(C)C2)C1c1cnn(C)c1C` (stereo unspecified), with “inactive”; and `CCOC(=O)c1c(NC(=O)c2ccc(S(=O)(=O)N3CCCC(C)C3)cc2)sc2c1CC(C)(C)NC2(C)C` (stereo unspecified), with “inactive”. The entry for `O=C1OCCN1C(=O)[C@H]1[C@H](c2ccc(F)cc2)C(c2cccc(Cl)c2)=NN1c1ccccc1` is “inactive”. The entry for `CCOC(=O)C1(C)C=C(Nc2ccc(NC(C)=O)cc2)C(=O)N1c1ccc(NC(C)=O)cc1` (stereo unspecified) is “inactive”; for `CC1(Cc2ccccc2OC(F)(F)F)C(=O)Nc2ccc(-c3ccsc3)cc21` (stereo unspecified) it is 39.8 µM (active); for `COc1ccccc1C(=O)OCC(=O)NC(=O)NC1CCCC1` it is “inactive”.

For `COC(=O)c1ccc(-c2sc3nc(N4CCOCC4)c4c(c3c2N)CCCC4)o1`, the Potency result is “inactive”.

Turning to `COc1ccccc1[C@@H]1C(c2ccc(F)cc2)=NN(c2ccccc2)[C@H]1C(=O)N1CCOC1=O`, the Potency entry was “inactive”. Then `CCCc1nc2ccc(C)cn2c1Cc1ccccc1OC`, with 39.8 µM (active); and `Cn1c(=O)c([N+](=O)[O-])c(-n2ccnc2)c2ccccc21`, with 23.8 µM (active). Then `Oc1nc2c(O)ncnc2nc1-c1ccccc1`, with “inactive”. Take `CN(Cc1cn(C)nc1-c1ccc(Oc2ccccc2)cc1)Cc1cnc2ccccn12`: the Potency is 35.5 µM (active). Then `Cc1ccc(Nc2nc(-c3ccncc3)cs2)cc1`, with “inactive”; and `O=C(NNC(=O)NC1CCCCC1)NC1CCCCC1`, with “inactive”. The entry for `Cc1cccn2c(=O)c3cc(C(=O)NCc4cccnc4)c(=N)n(CC4CCCO4)c3nc12` (stereo unspecified) is “inactive”; for `O=C(NCCN1CCOCC1)c1cc2c(=O)n3ccccc3nc2n1Cc1ccccc1` it is “inactive”. Then `c1cnn2c(-c3ccc4c(c3)CCO4)cnc2c1`, with “inactive”; and `Cc1ccc2oc(=O)c3cnn(CC(=O)Nc4ccccc4N4CCN(C)CC4)c3c2c1`, with 7.08 µM (active). As to `CCOc1ccc(CCNC(=O)CSCc2ccc(C)cc2)cc1OCC`, the Potency entry was “inactive”. Regarding `COc1ccc(CN(C)CC(=O)Nc2ccc(SC(F)F)cc2)cc1OC`, the Potency entry is “inactive”.

On to `COc1cccc(C(=O)/C=C2\Sc3ccccc3N2C)c1`, for which the Potency entry is “inactive”. Then `COc1ccccc1N=C(NS(=O)(=O)c1ccc(C)cc1)c1ccccc1`, with “inactive”; and `CC(Sc1nc(-c2ccc(F)cc2)cs1)C(=O)N1c2ccccc2CC1C` (stereo unspecified), with “inactive”; and `C=Cc1ccc(Cn2c(C(=O)O)c(CNCCc3ccco3)c3ccc(C)cc32)cc1`, with 22.4 µM (active). The entry for `Cc1ccc(C(=O)OCC(=O)NCc2ccco2)cc1C` is “inactive”. Then `O=C1Nc2ccc(S(=O)(=O)NCCCO)c3cccc1c23`, with “inactive”; and `CC(C)c1ccc(Nc2c(-c3ccccc3O)nc3cnccn23)cc1`, with 39.8 µM (active); and `COc1ccc(C)cc1NC(=O)c1cc(-c2ccccc2)nc2c1cnn2C(C)C`, with “inactive”. For the molecule `O=S(=O)(NCc1csc(-c2cccs2)n1)c1cccc(C(F)(F)F)c1`, the Potency entry was “inactive”. In the case of `Cc1ccc(Sc2c([N+](=O)[O-])c(=O)n(C)c3ccccc23)cc1`, the Potency is 28.2 µM (active). The entry for `COc1ccc(C2CC(c3ccccc3)=NN2c2ccc(C(N)=O)cc2)cc1` (stereo unspecified) is “inactive”; for `CCOC(=O)C1C(C(=O)NN)C1C(=O)Nc1ccccc1` (stereo unspecified) it is “inactive”; for `CCCCc1ccc(NC(=O)CSc2nc(=O)n(CCN(CC)CC)c3c2CCCC3)cc1` it is 39.8 µM (active). The entry for `COCCCn1c(=O)/c(=C/c2ccccc2OC(C)C)s/c1=C(\C#N)C(=O)Nc1ccc(C(=O)O)cc1` is “inactive”.

For the molecule `CCCCn1c(=N)n(CC(=O)c2ccc(Br)s2)c2ccccc21`, the Potency is 39.8 µM (active). Then `N#Cc1ccccc1Cn1cc(/C=N/Nc2ccc([N+](=O)[O-])cn2)c2ccccc21`, with “inactive”; and `CCOC(=O)c1c(NC(=O)c2ccco2)n(C2CCCCC2)c2nc3ccccc3nc12`, with “inactive”; and `CCOc1ccc2c(c1)/C(=C(\C(Cl)=C(Cl)Cl)[N+](=O)[O-])N2`, with “inactive”. Then `CN(/N=C/c1ccc(O)cc1O)c1nc(-c2ccccc2)cc(-c2ccccc2)n1`, with 25.1 µM (active); and `COc1ccc(-n2cc(C(=O)c3cc(Cl)ccc3O)cc(C#N)c2=O)cc1`, with “inactive”. Regarding `N#C/C(=C\c1c(Oc2ccccc2Cl)nc2ccccn2c1=O)C(=O)NC1CCS(=O)(=O)C1` (stereo unspecified), the Potency entry is “inactive”. The entry for `COc1cc(/C=C(\C#N)c2nc3ccccc3[nH]2)cc(Cl)c1OCc1ccccc1Cl` is “inactive”; for `COC(=O)Cc1c(C)c2cc3c(c(C)c2oc1=O)OCN(CCc1ccc(OC)cc1)C3` it is “inactive”.

`Cc1ccc(C#N)c(SCC(=O)Nc2nccs2)n1`: the Potency entry was “inactive”.

On to `COc1ccc(NC(=O)c2cc(S(=O)(=O)N3CCCC3)ccc2C)cn1`, for which the Potency result is “inactive”. Then `COc1ccccc1-c1sc2ccccc2c1-c1ccc(OCCN2CCCCC2)cc1`, with 35.5 µM (active); and `CCN1/C(=C/c2ccc3cc(C)ccc3[n+]2CC)Sc2ccccc21`, with 14.1 µM (active). Then `OCCNc1nc(-c2ccccc2)c2cc(Cl)ccc2n1`, with “inactive”; and `COc1ccc(NS(=O)(=O)c2cc(NC(=O)c3cc(=O)c4ccccc4o3)ccc2OC)cc1`, with “inactive”. The entry for `COc1cc2ccccc2cc1C(=O)Nc1ccc(O)cc1` is “inactive”; for `O=c1c2ccccc2nc(/C=C/c2ccc([N+](=O)[O-])o2)n1CCCO` it is 15.8 µM (active); for `N#Cc1ccccc1CSc1nc2ccsc2c(=O)n1Cc1ccccn1` it is “inactive”. Take `N#CC1(Nc2cccc(Br)c2)C(=O)Nc2ccccc21` (stereo unspecified): the Potency result was “inactive”. The figure for `C=CC[C@H](CC(=O)N(CCO)Cc1ccccc1)C(=O)N[C@H](COC(=O)[C@@H](CC=C)Cc1ccc(F)cc1)C(C)(C)C` is 28.2 µM (active); for `N#C/C(=C\c1ccc2c(c1)OCCO2)C(=O)Nc1nccs1` it is “inactive”. Then `CCOc1cc(C2NN=C(c3ccc(C)cc3)S2)ccc1O` (stereo unspecified), with “inactive”; and `CN1CCc2ccc(NC(=O)c3ccc(C(F)(F)F)cc3)cc2C1`, with “inactive”. Then `CCOc1ccc(C2C(C(=O)OC)=CN(C(C)c3ccccc3)C=C2C(=O)OC)cc1` (stereo unspecified), with “inactive”; and `O=C1OCCN1C(=O)[C@H]1[C@H](c2ccc(Cl)cc2)C(c2ccccc2)=NN1c1ccc(Br)cc1`, with “inactive”; and `CCN1CCN(Cc2ccc(NC(=O)c3ccc(C)c(NC(=O)c4cncc(-c5cccs5)c4)c3)cc2C(F)(F)F)CC1`, with 20 µM (active).

Regarding `CC(=O)/C(C#N)=C1\NC(=O)C(Cc2ccccc2C)S1` (stereo unspecified), the Potency result was “inactive”. The entry for `Cc1cccc(C)c1NC(=O)NC1(C(=O)N2CCCCC2)CCCCC1` is “inactive”. The entry for `Cc1cccc(Nc2nc(-c3ccccc3)c(C(=O)Nc3cccnc3)s2)c1` is “inactive”; for `CCN(CC)S(=O)(=O)c1cccc(-c2nnc(SCC(N)=O)n2C)c1` it is “inactive”; for `CN1CCN(c2ccc(NC(=O)c3ccc(-c4ccc(Cl)cc4)o3)cc2)CC1` it is 25.1 µM (active). Then `Nc1ccc2nc3c(=O)n(CCc4ccccc4)c(=O)[nH]c3nc2c1`, with “inactive”; and `Cc1c2ccccc2nc2ccccc12`, with “inactive”; and `N#C/C(=C(/O)COC(=O)CCCNC(=O)c1ccc(Cl)cc1)c1nc2ccccc2[nH]1`, with 25.1 µM (active). In the case of `COc1cccc(CNC(=O)Cc2csc(Nc3nc(S)nc4ccccc34)n2)c1`, the Potency result is “inactive”. The entry for `CCOC(=O)c1nc(Nc2ccccc2CC)c2ccccc2n1` is “inactive”; for `O=C(Cc1ccccc1F)Nc1ccccc1-c1ccccc1` it is “inactive”. Then `O=C(CSc1nc2ccccc2n1Cc1ccc(Cl)cc1)N/N=C/c1ccc(C(=O)O)cc1`, with “inactive”; and `O=C(C1CCCCC1)N1C[C@@H](n2cc(-c3ccc(F)cc3)nn2)[C@H](O)C[C@@H]1c1ccc(Cl)cc1`, with 22.4 µM (active). The entry for `CCc1csc(CCNC(=O)C2CCC(=O)N(Cc3ccccc3F)C2)n1` (stereo unspecified) is “inactive”; for `COc1ccc(OC)c(NC(=O)c2c(NCc3ccc(OC)c(OC)c3)sc3c2CCC3)c1` it is 39.8 µM (active); for `COc1cc(Br)c(/C=C/c2ccc3cccc(O)c3n2)cc1OC` it is 25.1 µM (active).

As for `CCN(CC)c1ccc2cc(-c3nnc(-c4cccc(Cl)c4)o3)c(=O)oc2c1`, the Potency entry was “inactive”. Consider `Cc1cc(C(F)(F)F)c(C#N)c(SCC(=O)Nc2nc3cc(Br)ccc3s2)n1`, for which the Potency entry was “inactive”.

For the molecule `N=c1n(CCN2CCCC2)c2ccccc2n1CC(O)c1ccc(Cl)c(Cl)c1` (stereo unspecified), the Potency is 31.6 µM (active). Then `O=C(NC1=NCCS1)c1cc(-c2ccc(-c3ccccc3)cc2)nc2ccccc12`, with “inactive”; and `O=c1oc2cc(O)ccc2c2ccccc12`, with “inactive”; and `CC1=CC(=C(C#N)c2nc3ccccc3s2)C=C(C)N1c1ccc(F)cc1F`, with “inactive”. Then `N#CC1=C(N)N2C(=C(C#N)C1c1ccc(Br)cc1)Nc1ccccc12` (stereo unspecified), with “inactive”; and `COc1ccc(Oc2ccc(/C=C/C(=O)c3cccc(OC)c3)cc2[N+](=O)[O-])cc1`, with 39.8 µM (active); and `CCCc1nn(-c2ccc([N+](=O)[O-])cc2)c(O)c1/C=N/CCCn1ccnc1`, with “inactive”. The figure for `Cc1ccc(CNc2nc(NCC3CC3)nc3ccsc23)c(C)c1` is 39.8 µM (active); for `COc1cc(NC(=O)C2CC(c3cccc(Br)c3)=NO2)cc(OC)c1OC` (stereo unspecified) it is “inactive”.

`Fc1ccc(Br)cc1C1C=C(c2ccc(Br)cc2)Nc2nnnn21` (stereo unspecified): the Potency entry was “inactive”. Then `O=C(O)c1cc(Sc2ccc(Br)cc2)nc2ccccc12`, with “inactive”; and `O=c1[nH]c(=O)c2nc3c4ccccc4c4ccccc4c3nc2[nH]1`, with “inactive”. Turning to `CCc1cccc(C)c1NC(=O)CNCc1ccccc1`, the Potency result was “inactive”.

On to `NNc1nc(-c2ccccc2)c2ccccc2n1`, for which the Potency result was “inactive”.

With `O=C(OC12CC3CC(CC(C3)C1)C2)c1ccc(NCc2cc(O)ccc2O)cc1`, the Potency is 8.44 µM (active). The entry for `Cc1cccc(N=Nc2c(O)[nH]c3ccc(F)cc23)c1` is “inactive”. Consider `Cc1cc2nc(-c3cccnc3O)[nH]c2cc1C`, for which the Potency result is “inactive”. The figure for `CCN(CC)c1cc(C)c2cc(NC(=O)/C=C/c3ccccc3Cl)ccc2n1` is 28.2 µM (active); for `NC(=O)CC(NC(=O)c1ccc(Br)cc1)c1ccc(NCc2ccc(F)cc2)c([N+](=O)[O-])c1` (stereo unspecified) it is 39.8 µM (active); for `CCC/C=C/c1ccc(CN2C(C(C)C)C(=O)N(Cc3cn(CCC4OCCCO4)nn3)CCS2(=O)=O)cc1` (stereo unspecified) it is 22.4 µM (active). With `CC(C)OCCCNC(=O)CN1C(=O)c2cccc3cccc1c23`, the Potency result is “inactive”.
